{"source": "paper PMC4336329", "about": "(PLoS ONE, 2015)", "note": "Among all 310,000 compounds or so, about 14,000 (4.5%) showed an effect of 50% or more. The effect is printed as a negative number. The full list was thinned out, with strong results kept by preference.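 Further: peak tail current of the secondary pulse compared with the same well before compound.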", "data": [{"molecular_target": "human ether-à-go-go-related gene (hERG) potassium channel (human, UniProt Q12809)", "sequence (Q12809 whole entry, looked up)": "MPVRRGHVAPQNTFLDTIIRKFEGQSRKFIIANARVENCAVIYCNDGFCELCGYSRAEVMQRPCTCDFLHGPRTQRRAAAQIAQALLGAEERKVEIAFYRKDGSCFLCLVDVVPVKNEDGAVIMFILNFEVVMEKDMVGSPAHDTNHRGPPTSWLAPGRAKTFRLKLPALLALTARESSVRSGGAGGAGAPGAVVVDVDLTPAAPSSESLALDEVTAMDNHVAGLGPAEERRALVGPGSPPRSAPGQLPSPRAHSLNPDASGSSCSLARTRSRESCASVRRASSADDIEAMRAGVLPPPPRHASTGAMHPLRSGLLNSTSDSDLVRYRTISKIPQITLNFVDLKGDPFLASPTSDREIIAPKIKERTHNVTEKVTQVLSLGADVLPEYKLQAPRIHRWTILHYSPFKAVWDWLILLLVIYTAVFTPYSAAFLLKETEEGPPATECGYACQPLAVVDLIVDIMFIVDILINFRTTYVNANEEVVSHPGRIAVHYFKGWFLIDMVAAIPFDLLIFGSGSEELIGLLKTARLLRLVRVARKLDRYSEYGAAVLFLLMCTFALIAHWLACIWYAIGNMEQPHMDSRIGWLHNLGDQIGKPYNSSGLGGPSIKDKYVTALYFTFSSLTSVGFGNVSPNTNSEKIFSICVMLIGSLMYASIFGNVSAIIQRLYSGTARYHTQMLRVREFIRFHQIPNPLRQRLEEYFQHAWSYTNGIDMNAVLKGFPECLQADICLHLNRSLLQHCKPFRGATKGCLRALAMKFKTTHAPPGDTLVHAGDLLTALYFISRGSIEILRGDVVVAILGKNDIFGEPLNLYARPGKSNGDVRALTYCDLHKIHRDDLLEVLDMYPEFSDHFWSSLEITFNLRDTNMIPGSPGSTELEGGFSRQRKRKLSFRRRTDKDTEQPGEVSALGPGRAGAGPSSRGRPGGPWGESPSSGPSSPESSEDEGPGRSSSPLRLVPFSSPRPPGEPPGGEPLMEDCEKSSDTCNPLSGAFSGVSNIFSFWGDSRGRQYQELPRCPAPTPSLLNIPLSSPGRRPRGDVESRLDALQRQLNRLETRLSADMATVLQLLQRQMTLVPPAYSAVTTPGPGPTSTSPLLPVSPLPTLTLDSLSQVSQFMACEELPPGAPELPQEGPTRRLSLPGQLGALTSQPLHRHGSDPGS", "assay": "primary screen, population patch clamp on CHO cells stably expressing hERG; higher = less effect of the substance", "units": {"hERG current change (%, negative = inhibition) at 10uM": "%"}, "values": [{"molecule": "O=C(NCCC1=CCCCC1)c1cc(-c2ccncc2)nc2ccccc12", "hERG current change (%, negative = inhibition) at 10uM": 6.78}, {"molecule": "CCOC(=O)CC(NC(=O)c1cc2cc(Br)ccc2oc1=O)c1cccc([N+](=O)[O-])c1", "note": "(stereo not shown)", "hERG current change (%, negative = inhibition) at 10uM": -27.5}, {"molecule": "Cc1cnc(C(=O)N2CCCC(C(=O)c3ccc(C(F)(F)F)cc3)C2)cn1", "note": "(stereo not shown)", "hERG current change (%, negative = inhibition) at 10uM": -17.7}, {"molecule": "CCN(CC)c1ncnc2scc(C3COc4ccccc4O3)c12", "note": "(stereo not shown)", "hERG current change (%, negative = inhibition) at 10uM": -8.77}, {"molecule": "N#C/C(C(N)=O)=C1/CCc2ccccc2N1", "hERG current change (%, negative = inhibition) at 10uM": -9.51}, {"molecule": "COc1ccc(CCNC(=O)C2CC3Cn4c(nc5ccccc54)C3N2C)cc1", "note": "(stereo not shown)", "hERG current change (%, negative = inhibition) at 10uM": -8.64}, {"molecule": "CCCN(CC1CC1)C(=S)Nc1ccc(C(C)=O)cc1", "hERG current change (%, negative = inhibition) at 10uM": 0.105}, {"molecule": "O=C(COC(=O)c1ccc2c(c1)S(=O)(=O)N=C1CCCCCN12)NCCc1ccc(F)cc1", "hERG current change (%, negative = inhibition) at 10uM": -3.75}, {"molecule": "CSc1ccc2c(c1)C(N1CCN(C)CC1)Cc1ccccc1S2.O=C([O-])/C=C\\C(=O)[O-]", "note": "(stereo not shown)", "hERG current change (%, negative = inhibition) at 10uM": -65.2}, {"molecule": "Cc1cc(C)cc(NC(=O)C(OC(=O)c2ccc(O)cc2)c2ccccc2)c1", "note": "(stereo not shown)", "hERG current change (%, negative = inhibition) at 10uM": -15.2}, {"molecule": "COC(=O)c1cc(S(=O)(=O)NCCc2ccc(C)cc2)c[nH]1", "hERG current change (%, negative = inhibition) at 10uM": -9.92}, {"molecule": "O=C(NCCSCc1ccc(Cl)cc1Cl)c1ccc(CN2CCOCC2)cc1", "hERG current change (%, negative = inhibition) at 10uM": -54.6}, {"molecule": "COc1ccc(Cl)cc1NC(=O)CSc1nc(C)cc(C)n1", "hERG current change (%, negative = inhibition) at 10uM": -32.6}, {"molecule": "O=C(CCCSc1nc2ccccc2[nH]1)NCc1ccccc1", "hERG current change (%, negative = inhibition) at 10uM": -23.9}, {"molecule": "Clc1ccc(C2=CSC3=NCCN23)c(Cl)c1.[Br-]", "hERG current change (%, negative = inhibition) at 10uM": -59.4}, {"molecule": "CN1C(C(=O)NCC2CC2)CC2Cn3c(nc4ccccc43)C21", "note": "(stereo not shown)", "hERG current change (%, negative = inhibition) at 10uM": 15.5}, {"molecule": "N#CC(C#N)C(c1ccsc1)c1c(-c2ccccc2)[nH][nH]c1=O", "note": "(stereo not shown)", "hERG current change (%, negative = inhibition) at 10uM": -3.36}, {"molecule": "CN1CCN(CCCCOc2ccccc2-c2ccccc2)CC1.O=C(O)C(=O)O", "hERG current change (%, negative = inhibition) at 10uM": -38.2}, {"molecule": "Cn1c(SCC(=O)Nc2ccccc2[N+](=O)[O-])nnc1C(F)(F)F", "hERG current change (%, negative = inhibition) at 10uM": -3.31}, {"molecule": "O=C(NN1CCOCC1)c1sc2cccc(F)c2c1Cl", "hERG current change (%, negative = inhibition) at 10uM": 9.93}, {"molecule": "CCOc1ccc(-c2nnc3ccc(SCC(=O)NCc4ccco4)nn23)cc1", "hERG current change (%, negative = inhibition) at 10uM": -8.72}, {"molecule": "Cc1cccc(N2CC(C(=O)O)CC2=O)c1", "note": "(stereo not shown)", "hERG current change (%, negative = inhibition) at 10uM": -15.2}, {"molecule": "CCOc1ccc(CN2CCN(Cc3ccc(C)o3)CC2CCO)cc1", "note": "(stereo not shown)", "hERG current change (%, negative = inhibition) at 10uM": -104}, {"molecule": "COCC(C)n1c(-c2ccc3c(c2)NC(=O)CO3)csc1=Nc1ccc(OC(F)F)cc1", "note": "(stereo not shown)", "hERG current change (%, negative = inhibition) at 10uM": 2.76}, {"molecule": "COc1ccc(C)cc1-n1nnnc1SCC(=O)NC1CC1", "hERG current change (%, negative = inhibition) at 10uM": 0.673}]}]}
